Experimental data: PubChem BioAssay AID686971 (National Center for Advancing Translational Sciences (NCATS), 2013)
Among all 360,000 compounds or so, about 7,500 (2.1%) were called active. Roughly 8% stayed inconclusive and do not appear here. Calls follow the shape of the dose curve; as a rule, active = well fitted cell-killing curve with a large enough effect; inconclusive = small, poorly fitted or top-dose-only effect, or effect the other way, or another doubt; inactive = no such curve, though single readings can be large or run the other way. The list comes from a sample in which actives are over-represented; it also holds similar structures and randomly drawn compounds. A call without a number means that no potency is given here.

assay: qHTS for induction of synthetic lethality in tumor cells producing 2HG: qHTS for the HT-1080-IDH1KD cell line; conditions: HT-1080 IDH1 knockdown viability, ATP luminescence, 48 h; series mostly up to 46.1 µM
In short: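 IDH1KD HT-1080 cells, 750/well, RPMI + 5% FBS; compound pinned after 2 h settling; 48 h, 37 °C; CellTiter-Glo luminescence; % activity normalised to DMSO and no-cell wells; curves fitted, classed by r2 and efficacy.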
Potency is read from the fitted curve at half-maximal effect.

Structure (SMILES) | Potency | activity, negative = toxicity
OC[C@@H]1CN(Cc2cccs2)C[C@H](n2cnc3c(NC4CCCC4)ncnc32)O1 | inactive | 
COc1ccc(CNC(=O)/C(C#N)=C/c2cccc(OC)c2OC)cc1 | 25.9 µM (active) | 
COCCCn1c(=O)/c(=C/c2ccccc2OC(C)C)s/c1=C(\C#N)C(=O)Nc1ccc(C(=O)O)cc1 | inactive | 
COc1cc(NC(=O)c2cncc(-c3ccc(C#N)cc3)c2)cc(C(=O)Nc2cccc(C(F)(F)F)c2)c1 | inactive | 
CC(C)(C(=O)N1CCC1(C)C(=O)NS(=O)(=O)c1ccc(Br)cc1)c1ccccc1 (stereo unspecified) | inactive | 
Fc1cccc(Cc2c(-c3ccc(Cl)cc3)nc3ccc(Cl)cn23)c1 | inactive | 
COc1ccc(N)cc1NC(=O)CN1CCOCC1 | inactive | 
O=C(CSc1ccccc1)Nc1ccc(C(=O)Nc2cccc(O)c2)cc1 | inactive | 
CCOC(=O)[C@]12CCC=C1N(CCC1=CCCCC1)C(=O)[C@H](CC(=O)NCc1ccc(C)o1)C2 | inactive | 
COc1ccc(/C=C/c2noc(-c3ccccc3OC(C)=O)n2)cc1 | inactive | 
C[C@H]1CN([C@@H](C)CO)C(=O)CCCn2cc(nn2)CO[C@@H]1CN(C)S(=O)(=O)c1cccs1 | inactive | 
CC1(C2CC2)NC(=O)N(CC(=O)N2CCN(c3ccccc3F)CC2)C1=O (stereo unspecified) | inactive | 
O=C(Nc1ccon1)c1nc[nH]c1C(=O)NCc1ccccc1 | 2.59 µM (active) | 
O=C(COc1ccc(Cl)cc1Cl)N/N=C/c1ccccn1 | inactive | 
Cc1cc(C)nc(SCc2ccccc2C#N)n1 | inactive | 
COCCn1cnc2c1c(=O)n(Cc1ccc(Br)cc1)c(=O)n2Cc1ccccc1 | inactive | 
COc1ccc(S(=O)(=O)N2CCN(CC(=O)N3CCNC3=O)CC2)cc1OC | inactive | 
CCN(CC)C(=O)C1=C(C)N(Cc2ccccc2)C(=O)C(CC(=O)NC(c2ccccc2)c2ccccc2)C1 (stereo unspecified) | inactive | 
C[C@H]1CN([C@@H](C)CO)C(=O)CCCn2cc(nn2)CO[C@@H]1CN(C)S(=O)(=O)c1ccccc1C#N | inactive | 
COc1ccccc1NC(=O)[C@H](COCc1ccccc1)NC(=O)OC(C)(C)C | inactive | 
CNC(=O)c1ccc(CN(C)C(=O)c2cc(C3CC3)nc3c2cnn3C(C)C)cc1 | inactive | 
COc1ccc(/C=C(\NC(=O)c2ccc(OC)c(OC)c2)C(=O)NCCc2c[nH]c3ccccc23)cc1 | inactive | 
CC1CN(C(=O)CCC(=O)NCCCN2CCC(Cc3ccccc3)CC2)c2cc(Cl)ccc2O1 (stereo unspecified) | 16.4 µM (active) | 
Cc1ccc(NC(=S)N(CCCN2CCCC2)Cc2cccn2Cc2ccc(Cl)cc2)cc1 | 23.1 µM (active) | 
COc1ccc(C(O)C(O)(C(=O)OC(C)C)c2ccc(C)cc2)cc1 (stereo unspecified) | inactive | 
CCOC(=O)CSC1=C(C#N)C(c2sccc2C)CC(=O)N1 (stereo unspecified) | 1.41 µM (active) | 

Structure (SMILES) | Potency | activity, negative = toxicity
Cc1noc(C)c1NC(=O)N(C)C[C@@H]1Oc2cc(Br)ccc2S(=O)(=O)N([C@@H](C)CO)C[C@H]1C | inactive | 
CCCS(=O)(=O)NC(=O)C1(C)CCCN(C(=O)c2cccs2)C1 (stereo unspecified) | inactive | 
CCOc1cc(C=NNC(=O)CCCC(=O)NN=Cc2ccc(O)c(OCC)c2)ccc1O | inactive | 
Cc1nc2ccccn2c(=O)c1NC(=O)c1ccc(Br)o1 | inactive | 
C/C(=N\NC(=O)c1cc(-c2ccc(O)cc2)nc2ccccc12)c1cccnc1 | inactive | 
CCOC(=O)N1CCN(C(=O)c2ccc(S(=O)(=O)Nc3cccc(C(F)(F)F)c3)cc2)CC1 | inactive | 
Cc1ccc(CN2CCC(n3nccc3NC(=O)CCCc3ccccc3)CC2)o1 | inactive | 
CCN1C(=O)[C@H]2[C@@H](c3ccc(C(F)(F)F)cc3)N[C@]3(CCCN(Cc4ccc(Br)cc4)C3=O)[C@H]2C1=O | inactive | 
O=C(Nc1ccccc1)c1ccccc1Br | inactive | 
CCCc1nc2ccccc2c(=O)n1NC(=O)c1c(O)c2ccccc2[nH]c1=O | 11.2 µM (active) | 
CCCOc1ccccc1-c1nc(SCCC(=O)O)n[nH]1 | inactive | 
FC(F)(F)c1cccc(-c2nc3ccccc3n2C(c2ccccc2)c2nc3ccccc3[nH]2)c1 (stereo unspecified) | inactive | 
CCN(CC(=O)Nc1ccc(NC(C)=O)cc1)C(=O)C1CC(=O)N(c2ccc3c(c2)OCCO3)C1 (stereo unspecified) | inactive | 
COc1cc2ccccc2cc1C(=O)N1CCOCC1 | inactive | 
CCc1nc2ccc(C(=O)N3CCN(S(=O)(=O)CC)CC3)cn2c1N(C=O)CCC(C)C | inactive | 
CCCNC(=O)c1cc(C2CCCN(C(=O)c3ccc4c(c3)CCO4)C2)on1 (stereo unspecified) | inactive | 
Cc1ccc(Cc2c(-c3ccc(Cl)cc3)nc3c4ccccc4ccn23)cc1 | inactive | 
Cc1ccc(C(=O)N[C@H](C(=O)N2CCN(c3ncccn3)CC2)C(C)C)cc1 | inactive | 
CC(C)(O)C1=C[N+](=O)CC=C1 | inactive | 
COc1ccc(C(=O)OCC(=O)Nc2cc(C)on2)cc1F | inactive | 
CC1(C(=O)NCc2ccccc2)CSCC(=O)N1CCCN1CCOCC1 (stereo unspecified) | inactive | 
COC(=O)c1cc(NC(=O)Cc2ccccc2[N+](=O)[O-])ccc1Cl | inactive | 
Oc1ccc(N2CCN(C(=S)NCc3ccccc3)CC2)cc1 | 16.4 µM (active) | 
O=C(Nc1nnc(C2CC2)s1)c1ccccn1 | 5.01 µM (active) | 
COC(=O)c1ccc(C2CC(=O)Nc3cc(OC)c(OC)cc32)cc1 (stereo unspecified) | inactive | 
COc1ccc(/C=N/NC(=O)c2ccccc2)cc1OS(=O)(=O)c1ccccc1 | 20.6 µM (active) | 

Structure (SMILES) | Potency | activity, negative = toxicity
O=C(O)c1ccccc1Cc1ccc(F)c2ccccc12 | inactive | 
COc1cccc(/C=N/Nc2cc(C)nc(-c3ccccc3O)n2)c1O | 6.51 µM (active) | 
O=C(COC(=O)c1cc[n+]([O-])cc1)Nc1ccc(Cl)c(C(F)(F)F)c1 | inactive | 
CC1C(=O)N(Cc2cn(CC3CCCCC3)nn2)CCS(=O)(=O)N1Cc1ccc(-c2cccc(N(C)C)c2)cc1 (stereo unspecified) | inactive | 
CCc1ccccc1NC(=O)CN1CCN(C(=O)c2cc(C3CC3)nn2-c2ccccc2)CC1 | inactive | 
O=c1cc(-c2ccccc2)[nH]c2cc(F)ccc12 | 4.11 µM (active) | 
COC(=O)Nc1nc2ccc(Sc3ccccc3)cc2[nH]1 | 0.82 µM (active) | 
O=C(/C=C/c1ccc([N+](=O)[O-])o1)NNC(=O)c1ccc(F)cc1 | 2.59 µM (active) | 
CCCCN(CCCC)CC(O)Cn1c2ccccc2c(=O)c2ccccc21 (stereo unspecified) | inactive | 
CC1=C(C(=O)N(C)C)CC(CC(=O)NCCc2ccccn2)C(=O)N1CCC1=CCCCC1 (stereo unspecified) | inactive | 
O=C(NNC(=O)C1CCCC1)c1ccc(F)cc1 | inactive | 
CC(C)(C)N1C(=O)c2c(C(=O)OCc3ccccc3)[nH]c(-c3ccccc3)c2C1=O | inactive | 
CCOC1=C2CN(S(=O)(=O)c3ccc(C)cc3)[C@H](c3cccs3)C[C@H]2[C@H]2C(=O)N(c3ccccc3)C(=O)[C@H]2C1 | inactive | 
O=C(COC(=O)COc1cc(Cl)c(Cl)cc1Cl)NC1CC1 | inactive | 
CC(=O)c1ccc(Nc2nc(C(N)c3ccccc3Cl)cs2)cc1 (stereo unspecified) | inactive | 
NS(=O)(=O)c1ccc(CCNc2nc(C(F)(F)F)nc3ccccc23)cc1 | inactive | 
CN1c2ccc(C=O)c3c(C=O)ccc(c23)N(C)C1(C)C | 11.6 µM (active) | 
CC1(Oc2cccc(F)c2)CCN(Cc2ccccc2OC(F)F)C1 (stereo unspecified) | inactive | 
CC1=C(C(=O)N(C(C)C)C(C)C)CC(CC(=O)NCC2CCCCC2)C(=O)N1Cc1ccccc1 (stereo unspecified) | inactive | 
O=C(Nc1ccc2c(c1)OCCO2)C1c2ccccc2OCC(=O)N1Cc1ccccn1 (stereo unspecified) | inactive | 
Clc1ccc(-c2cc(C3CCNCC3)[nH]n2)c(Cl)c1 | 23.1 µM (active) | 
C[C@@H]1CN([C@H](C)CO)C(=O)CCCn2cc(nn2)CO[C@H]1CN(C)S(C)(=O)=O | inactive | 
COc1cccc(CNc2nc(NCc3cccs3)nc3ccsc23)c1 | 23.1 µM (active) | 
CCC(C(=O)OCC(=O)Nc1c(Cl)cc(Cl)cc1Cl)c1ccccc1 (stereo unspecified) | inactive | 
CSc1ccccc1-c1nnc(-c2ccc(Cl)cc2)o1 |  | -1.6% [at 9.24 µM] (inactive)
CCCCN1CC(N2CCN(Cc3cccc(C)c3)CC2)CS1(=O)=O (stereo unspecified) | inactive | 

Structure (SMILES) | Potency | activity, negative = toxicity
CCCNC(=O)C1(C)CCN(Cc2csc(-c3ccc(Cl)cc3)n2)C1 (stereo unspecified) | inactive | 
O=C(Cc1csc(Nc2nc(=S)[nH]c3ccccc23)n1)NCCCN1CCN(c2cccc(Cl)c2)CC1 | 20.6 µM (active) | 
O=C(O)CSc1nnc(-c2ccc3c(c2)OCO3)n1-c1ccccc1 | inactive | 
Cc1cc(C(=O)N2CCCC2(C)C(=O)O)c(C)o1 (stereo unspecified) | inactive | 
O=C(NN=Cc1ccc2c(c1)CCC2)c1ccccc1O | inactive | 
OC[C@@H]1CN(Cc2ccc(F)cc2)C[C@H](n2cnc3c(NC4CCCC4)ncnc32)O1 | inactive | 
CC(C)(C)CC(=O)Nc1nc(C(N)Cc2ccc(C(F)(F)F)cc2)cs1 (stereo unspecified) | 18.4 µM (active) | 
O=c1[nH]c(N2CCN(Cc3ccc4c(c3)OCO4)CC2)nc2c1CCCC2 | inactive | 
Cn1c(COc2ccc(Cl)cc2)nc2ccccc2c1=O |  | 4.13% [at 9.24 µM] (inactive)
CCCCCCN1CCN(C2CN(Cc3cn(Cc4ccc(F)cc4)nn3)S(=O)(=O)C2)CC1 (stereo unspecified) | inactive | 
CC(=O)Nc1ccc(C=CC(=O)c2ccc([N+](=O)[O-])cc2)cc1 | inactive | 
CCOc1ccc(NC(=O)c2ccccc2NS(C)(=O)=O)cc1 | inactive | 
COc1cc2ccc(C(C)=O)c(O)c2cc1OC | inactive | 
C[C@@H]1CN([C@H](C)CO)S(=O)(=O)c2ccc(C#CC3CCCCC3)cc2O[C@H]1CN(C)C(=O)Cc1ccncc1 | inactive | 
Cc1cccc(N(CC(=O)N2CCCC2)S(C)(=O)=O)c1C | inactive | 
Cc1nnnn1/C(=C\c1ccccc1)C(=O)OCC(=O)N1CC2(C)CC1CC(C)(C)C2 (stereo unspecified) | 14.6 µM (active) | 
O=[N+]([O-])c1ccccc1S(=O)(=O)Nc1cccc2cccnc12 | 11.6 µM (active) | 
CC1(C(=O)NS(=O)(=O)c2cccs2)CCN1C(=O)Cc1ccc(-c2ccccc2)cc1 (stereo unspecified) | inactive | 
CC(C)(C)C1CCC(=O)N2CCC[C@]2(c2ccccc2)C1 (stereo partly specified) | inactive | 
COc1ccc(Cl)cc1NC(=O)CN(C)C(=O)c1cn(-c2ccccc2)nc1-c1cccs1 | inactive | 
COc1cccc(-c2cnc3c(NC(C)=O)cc(-c4cc(F)ccc4OC)cn23)c1 | 9.2 µM (active) | 
Nc1cc(=O)c2[nH]cnc2[nH]1 | inactive | 
O=C(CC(CC(=O)c1ccccc1)c1ccco1)c1ccccc1 | inactive | 
